# Experimental data: the supplement of paper PMC4466140
# Tests used:
# Test in all cases: SPOT peptide array binding signal intensity (averaged, normalized) (arbitrary units (background-subtracted, floor 0; scale differs between SH3 domains)); higher = stronger binding of the SH3 domain to the peptide
# [1] = target: AgAbp1
# Method in brief: (§1)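 E. coli BL21(DE3) was used to express GST-fused SH3 domains from four yeast species, which were then purified on glutathione Sepharose. These were incubated at 10 μg/ml in TBS-based blocking buffer overnight at 4°C on cellulose membranes carrying synthetic 15-mer peptides, in which cysteines were replaced by serines. Binding signal is the replicate average of normalized, background-subtracted spot intensity, in arbitrary units that differ between domains.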
# [2] = target: AgBbc1
# Method in brief: as §1
# [3] = target: AgBem1-D1
# Method in brief: as §1
# [4] = target: AgBzz1-D1
# Method in brief: as §1
# [5] = target: AgBzz1-D2
# Method in brief: as §1
# [6] = target: AgCyk3
# Method in brief: as §1
# [7] = target: AgFus1
# Method in brief: as §1
# [8] = target: AgHof1
# Method in brief: as §1
# [9] = target: AgHse1
# Method in brief: as §1
# [10] = target: AgLsb1
# Method in brief: as §1
# [11] = target: AgLsb4
# Method in brief: as §1
# [12] = target: AgMyo5
# Method in brief: as §1
# [13] = target: AgNbp2
# Method in brief: as §1
# [14] = target: AgRvs167
# Method in brief: as §1
# [15] = target: AgSho1
# Method in brief: as §1
# [16] = target: AgSla1-D1-D2
# Method in brief: as §1
# [17] = target: AgSla1-D3
# Method in brief: as §1
# [18] = target: CaAbp1-D1
# Method in brief: as §1
# [19] = target: CaAbp1-D2
# Method in brief: as §1
# [20] = target: CaBbc1
# Method in brief: as §1
# [21] = target: CaBem1-D1
# Method in brief: as §1
# [22] = target: CaBzz1-D1
# Method in brief: as §1
# [23] = target: CaBzz1-D2
# Method in brief: as §1
# [24] = target: CaCyk3
# Method in brief: as §1
# [25] = target: CaFus1
# Method in brief: as §1
# [26] = target: CaHof1
# Method in brief: as §1
# [27] = target: CaHse1
# Method in brief: as §1
# [28] = target: CaLsb1
# Method in brief: as §1
# [29] = target: CaLsb4
# Method in brief: as §1
# [30] = target: CaMyo5
# Method in brief: as §1
# [31] = target: CaNbp2
# Method in brief: as §1
# [32] = target: CaRvs167
# Method in brief: as §1
# [33] = target: CaRvs167-3
# Method in brief: as §1
# [34] = target: CaSho1
# Method in brief: as §1
# [35] = target: CaSla1-D1-D2
# Method in brief: as §1
# [36] = target: CaSla1-D3
# Method in brief: as §1
# [37] = target: ScAbp1
# Method in brief: as §1
# [38] = target: ScBbc1
# Method in brief: as §1
# [39] = target: ScBem1-D1
# Method in brief: as §1
# [40] = target: ScBzz1-D1
# Method in brief: as §1
# [41] = target: ScBzz1-D2
# Method in brief: as §1
# [42] = target: ScCyk3
# Method in brief: as §1
# [43] = target: ScFus1
# Method in brief: as §1
# [44] = target: ScHof1
# Method in brief: as §1
# [45] = target: ScHse1
# Method in brief: as §1
# [46] = target: ScLsb1
# Method in brief: as §1
# [47] = target: ScLsb2
# Method in brief: as §1
# [48] = target: ScLsb3
# Method in brief: as §1
# [49] = target: ScLsb4
# Method in brief: as §1
# [50] = target: ScMyo3
# Method in brief: as §1
# [51] = target: ScMyo5
# Method in brief: as §1
# [52] = target: ScNbp2
# Method in brief: as §1
# [53] = target: ScPex13
# Method in brief: as §1
# [54] = target: ScRvs167
# Method in brief: as §1
# [55] = target: ScSho1
# Method in brief: as §1
# [56] = target: ScSla1-D1-D2
# Method in brief: as §1
# [57] = target: ScSla1-D3
# Method in brief: as §1
# [58] = target: SpAbp1-D1
# Method in brief: as §1
# [59] = target: SpBbc1
# Method in brief: as §1
# [60] = target: SpBzz1-D1
# Method in brief: as §1
# [61] = target: SpBzz1-D2
# Method in brief: as §1
# [62] = target: SpCyk3
# Method in brief: as §1
# [63] = target: SpHof1
# Method in brief: as §1
# [64] = target: SpHof1-2
# Method in brief: as §1
# [65] = target: SpHof1-3
# Method in brief: as §1
# [66] = target: SpHse1
# Method in brief: as §1
# [67] = target: SpLsb1
# Method in brief: as §1
# [68] = target: SpLsb4
# Method in brief: as §1
# [69] = target: SpMyo1
# Method in brief: as §1
# [70] = target: SpNbp2
# Method in brief: as §1
# [71] = target: SpPex13
# Method in brief: as §1
# [72] = target: SpRvs167
# Method in brief: as §1
# [73] = target: SpSla1-D1-D2
# Method in brief: as §1
# [74] = target: SpSla1-D3
# Method in brief: as §1
binder,measurement,setting,value
AAHKTKPSIPPKKVE,SPOT peptide array binding signal intensity,[1],1520
same,SPOT peptide array binding signal intensity,[2],≤ 0
same,SPOT peptide array binding signal intensity,[3],≤ 0
same,SPOT peptide array binding signal intensity,[4],57.5
same,SPOT peptide array binding signal intensity,[5],5.5
same,SPOT peptide array binding signal intensity,[6],≤ 0
same,SPOT peptide array binding signal intensity,[7],≤ 0
same,SPOT peptide array binding signal intensity,[8],20
same,SPOT peptide array binding signal intensity,[9],≤ 0
same,SPOT peptide array binding signal intensity,[10],≤ 0
same,SPOT peptide array binding signal intensity,[11],≤ 0
same,SPOT peptide array binding signal intensity,[12],3.75
same,SPOT peptide array binding signal intensity,[13],≤ 0
same,SPOT peptide array binding signal intensity,[14],1
same,SPOT peptide array binding signal intensity,[15],8
same,SPOT peptide array binding signal intensity,[16],≤ 0
same,SPOT peptide array binding signal intensity,[17],3.25
same,SPOT peptide array binding signal intensity,[18],2440
same,SPOT peptide array binding signal intensity,[19],6290
same,SPOT peptide array binding signal intensity,[20],42
same,SPOT peptide array binding signal intensity,[21],≤ 0
same,SPOT peptide array binding signal intensity,[22],257
same,SPOT peptide array binding signal intensity,[23],243
same,SPOT peptide array binding signal intensity,[24],≤ 0
same,SPOT peptide array binding signal intensity,[25],≤ 0
same,SPOT peptide array binding signal intensity,[26],1.5
same,SPOT peptide array binding signal intensity,[27],13.2
same,SPOT peptide array binding signal intensity,[28],≤ 0
same,SPOT peptide array binding signal intensity,[29],≤ 0
same,SPOT peptide array binding signal intensity,[30],1
same,SPOT peptide array binding signal intensity,[31],≤ 0
same,SPOT peptide array binding signal intensity,[32],1.67
same,SPOT peptide array binding signal intensity,[33],≤ 0
same,SPOT peptide array binding signal intensity,[34],≤ 0
same,SPOT peptide array binding signal intensity,[35],282
same,SPOT peptide array binding signal intensity,[36],3.25
same,SPOT peptide array binding signal intensity,[37],907
same,SPOT peptide array binding signal intensity,[38],≤ 0
same,SPOT peptide array binding signal intensity,[39],≤ 0
same,SPOT peptide array binding signal intensity,[40],3.5
same,SPOT peptide array binding signal intensity,[41],1.5
same,SPOT peptide array binding signal intensity,[42],≤ 0
same,SPOT peptide array binding signal intensity,[43],≤ 0
same,SPOT peptide array binding signal intensity,[44],0.5
same,SPOT peptide array binding signal intensity,[45],≤ 0
same,SPOT peptide array binding signal intensity,[46],0.25
same,SPOT peptide array binding signal intensity,[47],0.5
same,SPOT peptide array binding signal intensity,[48],144
same,SPOT peptide array binding signal intensity,[49],13.5
same,SPOT peptide array binding signal intensity,[50],8.5
same,SPOT peptide array binding signal intensity,[51],2
same,SPOT peptide array binding signal intensity,[52],≤ 0
same,SPOT peptide array binding signal intensity,[53],7
same,SPOT peptide array binding signal intensity,[54],3.17
same,SPOT peptide array binding signal intensity,[55],6
same,SPOT peptide array binding signal intensity,[56],≤ 0
same,SPOT peptide array binding signal intensity,[57],2.5
same,SPOT peptide array binding signal intensity,[58],282
same,SPOT peptide array binding signal intensity,[59],≤ 0
same,SPOT peptide array binding signal intensity,[60],311
same,SPOT peptide array binding signal intensity,[61],≤ 0
same,SPOT peptide array binding signal intensity,[62],≤ 0
same,SPOT peptide array binding signal intensity,[63],0.25
same,SPOT peptide array binding signal intensity,[64],6
same,SPOT peptide array binding signal intensity,[65],3
same,SPOT peptide array binding signal intensity,[66],32.8
same,SPOT peptide array binding signal intensity,[67],11.5
same,SPOT peptide array binding signal intensity,[68],4
same,SPOT peptide array binding signal intensity,[69],≤ 0
same,SPOT peptide array binding signal intensity,[70],12.5
same,SPOT peptide array binding signal intensity,[71],1
same,SPOT peptide array binding signal intensity,[72],9.5
same,SPOT peptide array binding signal intensity,[73],4
same,SPOT peptide array binding signal intensity,[74],2.5
LPPPPPPPPPPPLPQ,SPOT peptide array binding signal intensity,[1],11
same,SPOT peptide array binding signal intensity,[2],1.25
same,SPOT peptide array binding signal intensity,[3],≤ 0
same,SPOT peptide array binding signal intensity,[4],42.5
same,SPOT peptide array binding signal intensity,[5],1
same,SPOT peptide array binding signal intensity,[6],1
same,SPOT peptide array binding signal intensity,[7],3
same,SPOT peptide array binding signal intensity,[8],128
same,SPOT peptide array binding signal intensity,[9],21
same,SPOT peptide array binding signal intensity,[10],1.5
same,SPOT peptide array binding signal intensity,[11],≤ 0
same,SPOT peptide array binding signal intensity,[12],640
same,SPOT peptide array binding signal intensity,[13],28.5
same,SPOT peptide array binding signal intensity,[14],≤ 0
same,SPOT peptide array binding signal intensity,[15],≤ 0
same,SPOT peptide array binding signal intensity,[16],4.5
same,SPOT peptide array binding signal intensity,[17],≤ 0
same,SPOT peptide array binding signal intensity,[18],9
same,SPOT peptide array binding signal intensity,[19],≤ 0
same,SPOT peptide array binding signal intensity,[20],≤ 0
same,SPOT peptide array binding signal intensity,[21],3
same,SPOT peptide array binding signal intensity,[22],1990
same,SPOT peptide array binding signal intensity,[23],495
same,SPOT peptide array binding signal intensity,[24],≤ 0
same,SPOT peptide array binding signal intensity,[25],≤ 0
same,SPOT peptide array binding signal intensity,[26],≤ 0
same,SPOT peptide array binding signal intensity,[27],5.75
same,SPOT peptide array binding signal intensity,[28],≤ 0
same,SPOT peptide array binding signal intensity,[29],≤ 0
same,SPOT peptide array binding signal intensity,[30],182
